# Source: PubChem BioAssay (NCATS)
# Records with an inconclusive call do not appear. Unmarked numbers belong to inactive results. Activity calls are given as the source filed them. Calls follow the shape of the dose curve; as a rule, active = well fitted cell-killing curve with a large enough effect; inconclusive = small, poorly fitted or top-dose-only effect, or effect the other way; inactive = no such curve, though single readings can be large or run the other way.
# Test: Cell Viability - LYMP2-004 (AID 966); also: nearly all actives have a fitted effect of over 65% in size; also: potency is read from the fitted curve at half-maximal effect;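 as to activity change, negative = cytotoxicity: plate controls were DMSO only for no effect and tetraoctylammonium bromide control for full effect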
# Details: LYMP2-004 lymphoblastoid cell viability, qHTS; series mostly up to 92.2 µM; activity change, negative = cytotoxicity: at the top concentration
# Summary of the method: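 Luminescent ATP read-out (CellTiter-Glo, 30 min RT) after 24 hr compound exposure at 37 C; 2500 lymphoblastoid cells/well, complete medium. Decrease in ATP = cytotoxicity; AC50 from standard Hill model.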
SMILES,"activity change, negative = cytotoxicity",Potency
CCCCCCc1ccc(-c2ccc(C#N)cc2)cc1,-9.7%,–
Nc1cnn([C@@H]2O[C@H](CO)[C@@H](O)[C@H]2O)c(=O)n1,18.7%,–
CCCCCCCCOc1ccc(C(=O)O)cc1,6.97%,–
Oc1c(Cl)cc(Cl)c(Cl)c1Cl,1.11%,–
CC(C)OCC1CO1 (centres undefined),-8.43%,–
C/C(Cl)=C/CCl,-4.15%,–
CCCCNCC,-3.73%,–
O=c1[nH]ncc2ccccc12,-3.28%,–
c1ccc(COCc2ccccc2)cc1,21.8%,–
O=[N+]([O-])c1cccc(I)c1,11.4%,–
Nc1ccc2c(c1)C(=O)c1ccccc1C2=O,-11.5%,–
c1ccc2c(c1)ccc1ccccc12,-25.7%,–
Nc1ccc(N=Nc2ccccc2)c(N)c1,-15%,–
Cc1ccc(C(=O)O)cc1[N+](=O)[O-],9.23%,–
OCC(CO)(CBr)CBr,-2.04%,–
Nc1cc(C(=O)O)c(O)c(S(=O)(=O)O)c1,14.7%,–
Oc1ccc2c(c1)OCO2,14.6%,–
c1ccncc1,13.3%,–

SMILES,"activity change, negative = cytotoxicity",Potency
CC(=O)OC1CC(C)OC(C)O1 (centres undefined),22.4%,–
O=C(OCc1ccccc1)c1ccccc1O,-12.5%,–
C/C=C/C=C/C=O,–,31.6 µM (active)
CCN(CC)c1ccc2c(C)cc(=O)oc2c1,-16.5%,–
c1c[nH]cn1,8.85%,–
c1ccc(SCCSc2ccccc2)cc1,3.87%,–
O=C(O)/C=C/c1ccc(/C=C/C(=O)O)cc1,12.1%,–
CCCCOC(=O)COc1ccc(Cl)cc1Cl,6.93%,–
CC(=O)OC(C(=O)c1ccccc1)c1ccccc1 (centres undefined),-4.08%,–
CCCCCCN,1.84%,–
CCC(Cl)CC(Cl)C(Cl)C(Cl)C(Cl)C(C)Cl (centres undefined),7.37%,–
COc1ccc(C)cc1N,-18.2%,–
CCc1ccc(C(c2ccc(CC)cc2)C(Cl)Cl)cc1,-13.7%,–
O=[N+]([O-])c1ccccc1Nc1ccccc1,-9.59%,–
C=CC1CO1 (centres undefined),-14.6%,–
COc1cc(-c2ccc(N=C=O)c(OC)c2)ccc1N=C=O,14.5%,–
CCOC(=O)C1OC1c1ccccc1 (centres undefined),-8.22%,–
COc1ccc(C(=O)Nc2ccccc2)cc1[N+](=O)[O-],-9.32%,–

# Test: Cell Viability - LYMP2-005 (AID 967);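 also: plate controls were DMSO only for no effect and 92 µM tetraoctylammonium bromide control for full effect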
# Details: LYMP2-005 lymphoblastoid cell viability; series mostly up to 92.2 µM; activity change, negative = viability loss: at the top concentration
# Summary of the method: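 LYMP2-005 human lymphoblastoid cells (2500/well) were treated with compounds for 24 h at 37 C. Intracellular ATP was then measured by CellTiter-Glo luminescence after 30 min at room temperature. AC50 values came from Hill-equation fits of qHTS concentration-response data.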
row,SMILES,"activity change, negative = viability loss"
1,CCCCCCc1ccc(-c2ccc(C#N)cc2)cc1,-4.09%
2,Nc1cnn([C@@H]2O[C@H](CO)[C@@H](O)[C@H]2O)c(=O)n1,19.2%
3,CCCCCCCCOc1ccc(C(=O)O)cc1,8.07%
4,Oc1c(Cl)cc(Cl)c(Cl)c1Cl,28.6%
5,CC(C)OCC1CO1 (centres undefined),16%
6,C/C(Cl)=C/CCl,-0.915%
7,CCCCNCC,2.04%
8,O=c1[nH]ncc2ccccc12,16.7%
9,c1ccc(COCc2ccccc2)cc1,12.4%
10,O=[N+]([O-])c1cccc(I)c1,7.63%
11,Nc1ccc2c(c1)C(=O)c1ccccc1C2=O,-19.9%
12,Nc1ccc(N=Nc2ccccc2)c(N)c1,-6.76%
13,Cc1ccc(C(=O)O)cc1[N+](=O)[O-],12.8%
